Assay results published in PubChem BioAssay (EPA / NIEHS).
Activity calls are given as the source filed them. How the source made its calls: active means hit-call score of the fitted dose curve at least 0.9, where 1 is the maximum; inactive means score below 0.9.

Key:
Conditions in all cases: mRNA level, 48 h; actives raise or lower the signal
[1] = read-out: Cytochrome P450 (CYP2B6), CYP2B6 (gene 1555); experiment: LTEA_HepaRG_CYP2B6: Life Technologies and Expression Analysis (LTEA) Assay for Cytochrome P450 (CYP2B6) using HepaRG (AID 2283481)
Summary of the method: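 HepaRG cells plated 48 h, switched to serum-free induction medium, then dosed 48 h (8 points, half-log from 100 uM, 0.5% DMSO). RNA isolated; CYP2B6 expression measured by qRT-PCR; gain or loss fitted relative to DMSO.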

[2] = read-out: Cytochrome P450 2C19 (Homo sapiens) (UniProt P33261); experiment: LTEA_HepaRG_CYP2C19: Life Technologies and Expression Analysis (LTEA) Assay for CYP2C19 using HepaRG (AID 2283482)
Summary of the method: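 Transcript levels of CYP2C19 were quantified by qRT-PCR after HepaRG cells were treated for 48 hours with test chemicals up to 100 uM (eight half-log concentrations, 0.5% DMSO vehicle). Gain or loss of signal was fitted relative to DMSO.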

CYP2C8 (gene 1558) = experiment: LTEA_HepaRG_CYP2C8: Life Technologies and Expression Analysis (LTEA) Assay for CYP2C8 using HepaRG (AID 2283483)
Summary of the method: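 This is a transcriptional endpoint in HepaRG cultures: 48 h exposure, highest concentration 100 uM. CYP2C8 mRNA is quantified by TaqMan qRT-PCR.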

CYP2C9 (gene 1559) = experiment: LTEA_HepaRG_CYP2C9: Life Technologies and Expression Analysis (LTEA) Assay for CYP2C9 using HepaRG (AID 2283484)
Summary of the method: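 Eight-point concentration-response (highest 100 uM, half-log dilutions) in HepaRG cells for 48 h; CYP2C9 expression by qRT-PCR normalized to ACTB, GAPDH, POLR2A. Bidirectional fit, DMSO baseline.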

CYP2E1 (gene 1571) = experiment: LTEA_HepaRG_CYP2E1: Life Technologies and Expression Analysis (LTEA) Assay for CYP2E1 using HepaRG (AID 2283485)
Summary of the method: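 Assay uses 48 h exposure of HepaRG hepatic cells, eight concentrations to 100 uM. Expression of CYP2E1 is quantified by TaqMan qRT-PCR with ACTB, GAPDH and POLR2A normalization; curves fitted in both directions relative to vehicle.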

CYP4A11 (gene 1579) = experiment: LTEA_HepaRG_CYP4A11: Life Technologies and Expression Analysis (LTEA) Assay for CYP4A11 using HepaRG (AID 2283486)
Summary of the method: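 HepaRG, 48 h chem exposure, 8 conc (100 uM top, half-log), 0.5% DMSO vehicle; qRT-PCR readout, housekeeping-gene normalized; bidirectional curve fit vs DMSO baseline.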

[3] = read-out: Cytochrome P450 3A4 (Homo sapiens) (UniProt P08684); experiment: LTEA_HepaRG_CYP3A4: Life Technologies and Expression Analysis (LTEA) Assay for CYP3A4 using HepaRG (AID 2283487)
Summary of the method: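 In a human hepatic line (HepaRG), duplicate wells were treated 48 h with up to 100 uM chemical in half-log dilutions. Endpoint: CYP3A4 mRNA induction or loss relative to 0.5% DMSO vehicle, by qRT-PCR.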

[4] = read-out: DNA damage-inducible transcript 3 (DDIT3), DDIT3 (gene 1649); experiment: LTEA_HepaRG_DDIT3: Life Technologies and Expression Analysis (LTEA) Assay for DNA damage-inducible transcript 3 (DDIT3) using HepaRG (AID 2283488)
Summary of the method: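 Eight-point concentration-response (100 uM highest, half-log dilutions) in HepaRG, 48 h, duplicate wells. Endpoint: qRT-PCR mRNA, normalized (ACTB, GAPDH, POLR2A), bidirectional fitting with DMSO as baseline.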

[5] = read-out: Pro-epidermal growth factor (Homo sapiens) (UniProt P01133); experiment: LTEA_HepaRG_EGF: Life Technologies and Expression Analysis (LTEA) Assay for Epidermal growth factor (EGF) using HepaRG (AID 2283489)
Summary of the method: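 HepaRG, 48 h dosing, 100 uM top, half-log x8, 0.5% DMSO. Readout: TaqMan qRT-PCR (Fluidigm array), housekeeping-normalized. Gain or loss of signal fit vs DMSO.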

[6] = read-out: Early growth response protein 1 (EGR1) transcription factor, EGR1 (gene 1958); experiment: LTEA_HepaRG_EGR1: Life Technologies and Expression Analysis (LTEA) Assay for Early growth response protein 1 (EGR1) transcription factor using HepaRG (AID 2283490)
Summary of the method: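 EGR1 expression change in human HepaRG after 48 h chemical exposure, assessed by housekeeping-normalized qRT-PCR; concentration-response up to 100 uM, fitted in both directions against DMSO controls.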

[7] = read-out: Ezrin (EZR), EZR (gene 7430); experiment: LTEA_HepaRG_EZR: Life Technologies and Expression Analysis (LTEA) Assay for Ezrin (EZR) using HepaRG (AID 2283491)
Summary of the method: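 Gain or loss of EZR mRNA is scored relative to 0.5% DMSO in human HepaRG cultures treated 48 h with test chemicals in duplicate, eight half-log concentrations from 100 uM.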

CYP3A5 (gene 1577) = experiment: LTEA_HepaRG_CYP3A5: Life Technologies and Expression Analysis (LTEA) Assay for CYP3A5 using HepaRG (AID 2283493)
Summary of the method: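 Readout was CYP3A5 mRNA by qRT-PCR. HepaRG cultures were exposed for 48 h in serum-free induction medium to chemicals at up to 100 uM, and responses were fitted in both directions relative to DMSO vehicle.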

[8] = read-out: Cytochrome P450 4A22 (Homo sapiens) (UniProt Q5TCH4); experiment: LTEA_HepaRG_CYP4A22: Life Technologies and Expression Analysis (LTEA) Assay for Cytochrome P450 4A22 (CYP4A22) using HepaRG (AID 2283495)
Summary of the method: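 Readout is CYP4A22 transcript induction or loss, quantified by qRT-PCR and normalized to ACTB, GAPDH and POLR2A. Human HepaRG cells receive test chemicals for 48 h at eight half-log concentrations from 100 uM in 0.5% DMSO.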

[9] = read-out: Cytochrome P450 7A1 (Homo sapiens) (UniProt P22680); experiment: LTEA_HepaRG_CYP7A1: Life Technologies and Expression Analysis (LTEA) Assay for Cytochrome P450 7A1 (CYP7A1) using HepaRG (AID 2283496)
Summary of the method: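 Using 0.5% DMSO as vehicle and baseline, chemicals were tested in duplicate over an 8-point range from 100 uM on HepaRG cells for 48 h; qRT-PCR signals were normalised to ACTB, GAPDH and POLR2A.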

[10] = read-out: Glutathione S-Transferase (GSTA2), GSTA2 (gene 2939); experiment: LTEA_HepaRG_GSTA2: Life Technologies and Expression Analysis (LTEA) Assay for Glutathione S-Transferase (GSTA2) using HepaRG (AID 2283497)
Summary of the method: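 Oxidative-stress marker GSTA2 is quantified by TaqMan qRT-PCR in HepaRG cultures treated 48 h across an eight-point range to 100 uM. Expression is normalized to endogenous controls and compared with 0.5% DMSO vehicle.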

[11] = read-out: Glutamate-cysteine ligase catalytic (GCLC), GCLC (gene 2729); experiment: LTEA_HepaRG_GCLC: Life Technologies and Expression Analysis (LTEA) Assay for Glutamate-cysteine ligase catalytic (GCLC) using HepaRG (AID 2283498)
Summary of the method: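 Oxidative-stress marker GCLC is measured as mRNA change in human HepaRG liver cells after 48 h chemical treatment in 0.5% DMSO, eight concentrations from 100 uM. Activity is fitted bidirectionally against vehicle.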

[12] = read-out: growth arrest and DNA damage 45 (GADD45G), GADD45G (gene 10912); experiment: LTEA_HepaRG_GADD45G: Life Technologies and Expression Analysis (LTEA) Assay for growth arrest and DNA damage 45 (GADD45G) using HepaRG (AID 2283499)
Summary of the method: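 Gain or loss of GADD45G mRNA, quantified by TaqMan qRT-PCR against three housekeeping genes, is fitted in both directions relative to 0.5% DMSO. Human HepaRG cultures receive test chemical for 48 h at up to 100 uM.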

[13] = read-out: Glutamate-cysteine ligase regulatory (GCLM), GCLM (gene 2730); experiment: LTEA_HepaRG_GCLM: Life Technologies and Expression Analysis (LTEA) Assay for Glutamate-cysteine ligase regulatory (GCLM) using HepaRG (AID 2283500)
Summary of the method: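 In this multiplexed HepaRG gene-expression assay, GCLM mRNA change after 48 h treatment (8 concentrations, max 100 uM) was scored against DMSO by bidirectional curve fitting.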

[14] = read-out: Cytochrome P450 3A7 (Homo sapiens) (UniProt P24462); experiment: LTEA_HepaRG_CYP3A7: Life Technologies and Expression Analysis (LTEA) Assay for CYP3A7 using HepaRG (AID 2283492)
Summary of the method: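 Human HepaRG liver cells, 48 h post-plating, switched to serum-free induction medium and exposed in duplicate for 48 h. Dosing: 100 uM top, half-log dilutions, 8 points, 0.5% DMSO vehicle. Read-out: CYP3A7 mRNA, gain or loss fitted against DMSO baseline.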

[15] = read-out: Fatty Acid-Binding Protein 1 (FABP1), FABP1 (gene 2168); experiment: LTEA_HepaRG_FABP1: Life Technologies and Expression Analysis (LTEA) Assay for Fatty Acid-Binding Protein 1 (FABP1) using HepaRG (AID 2283494)
Summary of the method: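 Values reflect bidirectional concentration-response fitting of FABP1 mRNA change against 0.5% DMSO controls. Human HepaRG cultures received eight half-log doses (top 100 uM) for 48 h; expression quantified by TaqMan qRT-PCR with housekeeping-gene normalization.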

Measured: AC50

Chain of Cytochrome P450 2C19 (Homo sapiens) (P33261 whole entry, looked up): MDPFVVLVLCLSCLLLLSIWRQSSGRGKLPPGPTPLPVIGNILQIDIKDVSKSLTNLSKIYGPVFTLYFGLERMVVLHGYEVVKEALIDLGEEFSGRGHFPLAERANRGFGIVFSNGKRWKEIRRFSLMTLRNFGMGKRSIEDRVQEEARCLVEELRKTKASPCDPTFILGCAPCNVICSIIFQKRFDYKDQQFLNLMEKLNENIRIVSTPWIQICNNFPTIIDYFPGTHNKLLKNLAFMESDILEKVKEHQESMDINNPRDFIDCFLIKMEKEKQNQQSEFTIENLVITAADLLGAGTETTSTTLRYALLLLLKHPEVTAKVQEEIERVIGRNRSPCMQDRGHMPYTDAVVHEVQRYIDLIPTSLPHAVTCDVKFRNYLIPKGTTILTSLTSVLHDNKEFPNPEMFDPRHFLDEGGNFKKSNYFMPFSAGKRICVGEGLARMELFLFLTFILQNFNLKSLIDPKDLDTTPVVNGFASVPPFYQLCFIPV
Chain of Cytochrome P450 3A4 (Homo sapiens) (P08684 whole entry, looked up): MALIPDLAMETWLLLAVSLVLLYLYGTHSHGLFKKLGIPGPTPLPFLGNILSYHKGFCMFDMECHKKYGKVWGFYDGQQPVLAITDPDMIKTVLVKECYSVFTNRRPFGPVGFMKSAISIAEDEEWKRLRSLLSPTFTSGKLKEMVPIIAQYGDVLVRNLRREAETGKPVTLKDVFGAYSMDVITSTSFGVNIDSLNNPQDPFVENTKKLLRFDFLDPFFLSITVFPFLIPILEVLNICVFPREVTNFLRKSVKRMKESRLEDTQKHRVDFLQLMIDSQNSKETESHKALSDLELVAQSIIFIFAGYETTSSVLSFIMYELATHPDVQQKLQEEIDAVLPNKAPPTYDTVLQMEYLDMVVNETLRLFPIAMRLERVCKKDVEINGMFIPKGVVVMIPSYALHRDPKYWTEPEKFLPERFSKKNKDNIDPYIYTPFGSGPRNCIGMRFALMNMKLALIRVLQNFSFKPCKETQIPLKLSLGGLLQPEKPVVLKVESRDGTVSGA
Chain of Cytochrome P450 3A7 (Homo sapiens) (P24462 whole entry, looked up): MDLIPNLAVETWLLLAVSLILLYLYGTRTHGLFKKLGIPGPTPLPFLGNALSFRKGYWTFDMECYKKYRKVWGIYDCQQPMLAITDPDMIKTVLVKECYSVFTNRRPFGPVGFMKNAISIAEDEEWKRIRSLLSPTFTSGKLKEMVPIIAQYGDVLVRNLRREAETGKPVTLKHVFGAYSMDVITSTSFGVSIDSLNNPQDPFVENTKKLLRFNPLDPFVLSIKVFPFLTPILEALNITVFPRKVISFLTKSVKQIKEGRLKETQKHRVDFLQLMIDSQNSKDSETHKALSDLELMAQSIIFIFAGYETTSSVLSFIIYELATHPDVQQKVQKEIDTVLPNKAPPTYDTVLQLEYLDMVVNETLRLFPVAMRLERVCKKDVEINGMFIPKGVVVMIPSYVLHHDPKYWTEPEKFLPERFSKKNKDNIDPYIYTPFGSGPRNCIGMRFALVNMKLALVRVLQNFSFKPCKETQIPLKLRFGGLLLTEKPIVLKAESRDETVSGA

Nc1c(Cl)c(F)nc(OCC(=O)O)c1Cl
not listed: [14] | [15]
inactive: all other assays above

COP(=O)(OC)O/C(C)=C/C(=O)N(C)C
not listed: [9] | [14] | [15]
inactive: all other assays above

COCC(=O)N(c1c(C)cccc1C)C(C)C(=O)OC (configuration not stated)
active: [1] 1.23 µM | [2] 3.91 µM | CYP2E1 (gene 1571) 50 µM | [15] 31.7 µM
not listed: [3] | [9] | [12]
inactive: all other assays above
